Our source for the outcome values is PubChem BioAssay (EPA / NIEHS).

Records with an inconclusive call do not appear. Calls of active or inactive are those of the source. Rule for the calls: active = hit-call score of the fitted dose curve at least 0.9, where 1 is the maximum; inconclusive = response in the unintended direction; inactive = score below 0.9.

This assay can be described thus: ATG_M_06_TRANS: Attagene TRANS-FACTORIAL HepG2 Assay for M06 Transcription Factor (Internal Marker) (AID 2282983). The conditions noted are these: HepG2 Attagene TRANS M06 internal marker reporter. The protocol: ATG_TRANS is a cell-based, multiplexed-readout assay that uses HepG2, a human liver cell line, with measurements taken at 24 hours after chemical dosing in a 24-well plate.ATG_M_06_TRANS is one of 30 assay component(s) measured or calculated from the ATG_TRANS assay. It is designed to make measurements of mRNA induction, a form of inducible reporter, as detected with fluorescence intensity signals by Reverse transcription polymerase chain reaction (RT-PCR) and Capillary electrophoresis technology.Data from the assay component ATG_M_06_TRANS was analyzed into 1 assay endpoint. This assay endpoint, ATG_M_06_TRANS, was analyzed in the positive analysis fitting direction relative to DMSO as the negative control and baseline of activity. Using a type of inducible reporter, measures of mRNA for gain-of-signal activity can be used to understand the background control at the transcription factor-level as they relate to the gene . Furthermore, this assay endpoint can be referred to as a secondary readout, because this assay has produced multiple assay endpoints where this one serves a background control function. To generalize the intended target to other relatable targets, this assay endpoint is annotated to the background measurement intended target family, where the subfamily is internal marker.
Human liver HepG2 cells are transiently transfected with multiple reporter transcription units (MRTUs) in 6-well plates using FuGene 6 reagent (Roche; 3 ml FuGene/1 mg DNA). The MRTU constructs are regulated by a cis-regulating element (promoter). […] A major difference between the CIS and TRANS system is that in CIS activities of endogenous TFs are measured, whereas the TRANS assay evaluates changes in activities of exogenous, chimeric NR-Gal4 proteins. […] At the end of 24 hour incubation, total RNA was isolated using TriZol reagent (Invitrogen). The isolated RNA is then reverse-transcribed using oligo(dT) primer and Mo-MLV reverse transcriptase (Invitrogen) with DNAse I (Ambion) treatment for 30 min. The one-tenth of the produced cDNA was amplified by PCR using Taq DNA polymerase (Invitrogen) and two reporter sequence-specific primers. The PCR products were fluorescently labeled by primer extension with 6-arboxyfluorescein (6-FAM) 5'-labeled reporter sequence-specific primer (2 min at 95 C, 20 s at 68 C and 10 min at 72 C) and these products were digested with 5U of HpaI (New England Biolabs) for 2h at 37 C. The fragments were purified using Qiaquick PCR columns (Qiagen), analyzed on an ABI 3130xL genetic analyzer (Applied Biosystems) with peak positions identified by using a set of X-rhodamine (ROX)-labeled MapMarker1000 molecular weight standards (BioVentures). The raw capillary electrophoresis data was processed using Attagraph software (Attagene).
In the case of `CCOP(=S)(OCC)Oc1nc(Cl)n(C(C)C)n1`, the molecule was classed as inactive.

With `CSC(=O)c1c(C(F)F)nc(C(F)(F)F)c(C(=O)SC)c1CC(C)C`, the call was inactive.

Consider `OC(c1ccc(Cl)cc1)(c1ccc(Cl)cc1)C(Cl)(Cl)Cl`, for which the result was inactive.

As for `CN=C=S`, the call was inactive.

For the molecule `COCC(C)N(C(=O)CCl)c1c(C)csc1C` (stereo not drawn), the molecule was classed as inactive.

Consider `CCNP(=S)(OC)O/C(C)=C/C(=O)OC(C)C` (stereo not drawn), for which the molecule was called inactive.

With `CCOC(=O)C(C)OC(=O)c1cc(Oc2ccc(C(F)(F)F)cc2Cl)ccc1[N+](=O)[O-]` (stereo not drawn), the molecule was classed as inactive.

In the case of `CCCCC(C#N)(Cn1cncn1)c1ccc(Cl)cc1` (stereo not drawn), the outcome was inactive.

As for `COP(=O)(OC)O/C(C)=C/C(=O)N(C)C`, the outcome was inactive.

Regarding `CC(C)Nc1nc(Cl)nc(NC(C)C)n1`, the molecule was classed as inactive.

For the molecule `CC1(C)CCC(=Cc2ccc(Cl)cc2)C1(O)Cn1cncn1` (stereo not drawn), the result was inactive.

Take `CC1(C)C(C=C(Cl)Cl)C1C(=O)OC(C#N)c1cccc(Oc2ccccc2)c1` (stereo not drawn): the molecule was classed as inactive.

In the case of `CC(C)=CC1C(C(=O)OCc2coc(Cc3ccccc3)c2)C1(C)C` (stereo not drawn), the molecule was called inactive.

For the molecule `N#Cc1c[nH]cc1-c1cccc2c1OC(F)(F)O2`, the outcome was inactive.

With `COc1cc(Cl)c(OC)cc1Cl`, the outcome was inactive.

Consider `COc1ccc(-c2ccccc2)cc1NNC(=O)OC(C)C`, for which the outcome was inactive.

For `CN/C(=N\[N+](=O)[O-])NCc1cnc(Cl)s1`, the call was inactive.

As to `COCc1cnc(C2=NC(C)(C(C)C)C(=O)N2)c(C(=O)O)c1` (stereo not drawn), the molecule was classed as inactive.

Consider `COP(=S)(OC)Oc1ccc([N+](=O)[O-])c(C)c1`, for which the molecule was classed as inactive.

In the case of `COC(=O)NS(=O)(=O)c1ccc(N)cc1`, the call was inactive.

In the case of `CS(=O)(=O)c1ccc(C(=O)C2C(=O)CCCC2=O)c([N+](=O)[O-])c1`, the call was inactive.

Turning to `COC(=O)c1c(C(F)F)nc(C(F)(F)F)c(C2=NCCS2)c1CC(C)C`, the molecule was classed as inactive.

Regarding `CC(C)NC(=O)N1CC(=O)N(c2cc(Cl)cc(Cl)c2)C1=O`, the call was inactive.

On to `COP(=S)(OC)SCn1nnc2ccccc2c1=O`, for which the molecule was called inactive.

On to `CC1(C)C(C(=O)OC(C#N)c2cccc(Oc3ccccc3)c2)C1(C)C` (stereo not drawn), for which the call was inactive.

As to `Nc1c(Cl)c(F)nc(OCC(=O)O)c1Cl`, the result was inactive.

Consider `CC(C)N1C(=O)c2ccccc2NS1(=O)=O`, for which the call was inactive.

Take `CCN(CC)C(=O)C(C)Oc1cccc2ccccc12` (stereo not drawn): the outcome was inactive.

For `Cc1cc(C)nc(Nc2ccccc2)n1`, the call was inactive.

As to `CNC(=O)N(C)c1nnc(C(C)(C)C)s1`, the molecule was classed as inactive.

On to `CCOP(=O)(OCC)Oc1nc(Cl)c(Cl)cc1Cl`, for which the result was inactive.

For `O=P(O)(O)CCCl`, the call was inactive.

In the case of `CCCCC(O)(Cn1cncn1)c1ccc(Cl)cc1Cl` (stereo not drawn), the call was inactive.

As to `C=C(C)CN(CC)c1c([N+](=O)[O-])cc(C(F)(F)F)cc1[N+](=O)[O-]`, the call was inactive.

`O=C(Nc1ccccc1-c1ccc(Cl)cc1)c1cccnc1Cl`: the outcome was inactive.

On to `Cc1c(COC(=O)[C@@H]2[C@H](/C=C(\Cl)C(F)(F)F)C2(C)C)cccc1-c1ccccc1`, for which the call was inactive.

In the case of `Cc1ccc(N=CN(C)C=Nc2ccc(C)cc2C)c(C)c1`, the molecule was called inactive.

Consider `Clc1cccc(C(Cl)(Cl)Cl)n1`, for which the outcome was inactive.
